Source: PubChem BioAssay
Gli-Sufu antag = antagonists of Gli-Sufu signaling; hit rate 0.74% among 340,000; inhibition, % at 5 µM; Sufu-KO-LIGHT fibroblasts, Gli luciferase reporter luminescence;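 active = inhibition above about 55%, limit read from the data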;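 note: 0% = DMSO-treated cells and 100% = wells with medium but no cells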
Jurkat NFkB inh = lowers PMA/ionomycin-induced NF-kB signal in Jurkat cells | PMA/ionomycin-induced NF-kB luciferase reporter, luminescence | inhibition, % at 4 µM | hit rate 0.53% among 330,000 | AID 435003; in the data active = inhibition above about 50%
CSC inhib = blocks cancer stem cells; AID 2717; cancer stem cell-like cells viability, luminescence; hit rate 1.1% among 300,000; inhibition, % at 7.5 µM; in the data active = inhibition above about 75%; tested in HMLE shEcad cells
Mdm2 MdmX PPI = human Mdm2/MdmX binding inhibition; O15151+Q00987; SaOS-2 split-luciferase Mdm2/MdmX complementation, luminescence; inhibition, % at 8 µM; hit rate 3% among 330,000; AID 485346;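 active = inhibition of at least 50% at 8 µM in the primary screen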
697 NFkB inh = inhibitors of the PMA/ionomycin-induced NF-kB reporter in 697 B cells; 697 B-cell NF-kB luciferase reporter, 16 h; inhibition, % at 4 µM; hit rate 0.33% among 330,000; AID 435022; in the data active = inhibition above about 35%
Beta apoptosis = beta cell apoptosis inhibition. INS-1E cytokine-induced death, ATP luminescence, 48 h; percent of positive-control rescue, neutral wells zero. protection from apoptosis, % (concentration not given with the values). hit rate 0.8% among 300,000. AID 435005;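 active = Every replicate reaches about 75%, or at least half do and their mean reaches it too, limit read from the data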;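 note: 0% = cytokine-treated negative control wells and 100% = positive control rescue; higher means more ATP so stronger rescue from cytokine killing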
Mdm2 MdmX conf = confirmation of human Mdm2/MdmX interaction inhibitors; hit rate 55% among 10,000; shares compounds with Mdm2 MdmX PPI; Mdm2-MdmX binding, luminescent assay; AID 489028; inhibition, % at 8 µM; in the data active = inhibition above about 40%
FLuc counter = full-length luciferase inhibition in Mdm2/MdmX counter-screen. SaOS-2 full-length luciferase counterscreen, luminescence. shares compounds with Mdm2 MdmX PPI. inhibition, % at 8 µM. hit rate 77% among 6,200. AID 504607;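 active = mean inhibition at 8 µM reaching about 37%, which flags the compound as non-specific, limit read from the data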;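 note: p53-null SaOS-2 cells with luciferase driven by a doxycycline-inducible promoter; compound on cells about two nights before reading with doxycycline added after day one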
* hit, by the source's call; x = no result shown. The list is not random: actives were taken first. Their share in the collection is about 4.5%.

SMILES	Gli-Sufu antag	Jurkat NFkB inh	CSC inhib	Mdm2 MdmX PPI	697 NFkB inh	Beta apoptosis	Mdm2 MdmX conf	FLuc counter
CCN1CCN(Cc2ccc(NC(=O)c3cc(NC(=O)C(=O)c4c[nH]c5ccccc45)cc(OC)c3)cc2C(F)(F)F)CC1	20	9	-2	99*	-22	98*	20	x
CC(=O)c1cccc(NC(=O)NC(C)c2ccc3c(c2)OCO3)c1 (stereo not drawn)	0	-1	0	7	3	0	x	x
Cc1cc(NC(=O)C2CCCC2)n(-c2nc3ccccc3[nH]2)n1	2	10	-13	53*	-5	7	41*	63*
NC(=S)N/N=C/c1ccc(C(F)(F)F)cc1	7	15	12	8	-26	x	x	x
CC(c1ccccc1)N(CCC(c1ccccc1)C1CCOC(C)(C)C1)C(=O)c1ccco1 (stereo not drawn)	14	21	42	31	-18	-7	x	x
CN(Cc1ccco1)Cc1ccc(O)c2ncccc12	2	5	-4	18	-5	1	x	x
COC(=O)c1cc(=O)n(CCc2ccccc2)c(=Nc2ccc(F)cc2)s1	5	0	60	28	4	10	x	x
Cc1ccc(/C(N)=N/OC(=O)c2ccc(F)cc2)cc1	-68	-95	-5	59*	-100	-6	16	x
Cc1cc(C)n(-c2nc3nonc3nc2Nc2cccc(C)c2C)n1	10	12	-11	51*	1	-2	20	x
CC(C)(C)OC(=O)C[C@H]1C/C=C\C[C@H](CC(=O)N[C@H](CO)Cc2ccccc2)C(=O)N[C@@H](Cc2ccccc2)COC1=O	-16	-14	x	1	-9	-1	x	x
Oc1ccc(F)c2cccnc12	14	-13	8	4	-3	-6	x	x
COc1ccccc1-c1cc(C(F)(F)F)nc(S(=O)(=O)CCCC(=O)NC(C)C)n1	2	32	29	100*	-128	11	97*	31
CCOc1ccc(C(=O)Nc2sc3c(c2C(=O)OC)CC(C)(C)NC3(C)C)cc1	13	18	-1	78*	-15	-9	48*	60*
Cc1ccc2cc3c(N)c(C(=O)N4CCOCC4)sc3nc2c1	-66	-18	-2	-20	-20	-11	x	x
COc1ccccc1C1CCCN1Cc1nc(-c2ccc(C)s2)oc1C (stereo not drawn)	24	-9	x	75*	-33	1	66*	52*
NC1=NC[C@@H](CC2CCCCC2)N1CCc1cc(C(F)(F)F)cc(C(F)(F)F)c1	9	8	139*	99*	-16	109*	100*	51*
Clc1cccc2c1Sc1ccccc1CC2N1CCNCC1 (stereo not drawn)	6	7	-6	66*	-17	5	73*	47*
O=c1[nH]c(C2CCN(S(=O)(=O)c3ccc4c(c3)OCCO4)CC2)nc2c1nnn2Cc1c(F)cccc1Cl	-26	2	21	56*	-20	-5	47*	59*
N#Cc1cccc(NC(=O)CNc2cc(S(=O)(=O)N3CCOCC3)ccc2N2CCCC2)c1	-3	9	x	0	22	x	x	x
O=C(NCCCNc1ccc([N+](=O)[O-])cc1)C(F)(F)F	-8	-3	-7	6	-21	x	x	x
COc1ccc(-c2nsc3c(N4CCCCC4)ncnc23)cc1	41	-3	58	66*	-217	-5	70*	55*
CCOc1cc(CN2CCc3c([nH]c4ccccc34)C2)ccc1OC	12	31	-2	20	14	0	x	x
COc1ccc(Cl)cc1NC(=S)NC(=O)c1ccco1	-2	-20	x	-18	-1	-2	x	x
CC(C)(C)OC(=O)[C@H](Cc1ccccc1)NC(=O)c1[nH]cnc1C(=O)Nc1cccc(Cl)c1	-8	-7	97*	70*	-3	22	23	x
C[C@@]12C(=O)Nc3cc(F)ccc3C(=O)N1[C@H]1c3cc(Br)ccc3OC[C@@H]1[C@@H]2c1ccccc1	1	7	68	56*	6	-11	51*	36*
SMILES	Gli-Sufu antag	Jurkat NFkB inh	CSC inhib	Mdm2 MdmX PPI	697 NFkB inh	Beta apoptosis	Mdm2 MdmX conf	FLuc counter
O=C(CC1CC2CCC1C2)NC1CCCCCCC1 (stereo not drawn)	-27	-29	-11	-1	-36	2	x	x
CCOc1ccc(CN2CCC(C(=O)Nc3cccc(-c4ccn[nH]4)c3)CC2)cc1Cl	4	17	x	61*	-4	x	0	x
Cc1nc2c(sc(=S)n2Cc2ccco2)c(=O)n1CC(=O)Nc1ccc(F)cc1	12	-1	0	52*	-7	5	21	x
CN1CCCN(C(=O)c2cc(-c3ccc(Cl)c(Cl)c3Cl)nc3ccccc23)CC1	4	-7	20	53*	-3	-3	28	76*
C=CCn1c(O)c(C2=c3ccccc3=NC2=O)sc1=Nc1ccc(O)cc1	2	9	95*	78*	-11	0	1	x
Cc1ccc(NS(=O)(=O)c2cc(NC(=O)c3ccc4c(c3)NC(=O)CS4)ccc2C)c(C)c1	18	4	39	36	-4	15	x	x
O=C(Nc1ccc(N2CCN(Cc3ccccc3F)CC2)cc1)c1ccc([N+](=O)[O-])o1	42	37	103*	81*	1	48	69*	16
CCOc1ccc(CN2CCN(S(=O)(=O)c3ccc(NC(C)=O)cc3)CC2)cc1	13	33	-5	22	-9	-1	x	x
O=C(N/N=C/c1ccc(Br)s1)c1ccco1	-16	-17	-5	-22	-23	-2	x	x
CC(=O)c1cc(C(=O)Nc2ccc3ccccc3c2)c(C)o1	39	1	-7	-6	-2	-2	x	x
COc1ccccc1CNC(=S)Nc1ccc2nc(N3CCN(C)CC3)cc(C)c2c1	3	-5	80*	54*	-25	-5	50*	61*
COc1ccc(NC(=O)C(C)N2C(=O)C3CC=C(Cl)CC3C2=O)cc1 (stereo not drawn)	-9	-10	-7	10	13	-3	x	x
COC(=O)C1=C(C)OC(N)=C(C#N)C1c1ccccc1 (stereo not drawn)	0	-2	-1	3	-3	1	x	x
Oc1ccccc1/C=N/Nc1cc(N2CCCC2)nc(N2CCCC2)n1	0	8	-5	50	-27	16	30	x
CCN(CC)CCN(C(=O)CCS(=O)(=O)c1ccccc1)c1nc2cc(C)cc(C)c2s1	-8	8	-2	8	-14	15	x	x
